# From ChEMBL document CHEMBL3988442, “University of Dundee, Small-Polar-MMV Screening Library” (2021)
# The whole screen tested about 48,000 compounds, of which about 13,000 (27%) showed an effect of 50% or more. The list shows a part of the results.
# Test system: Wolbachia pipientis
# Assay: Anti-Wolbachia Cell-Based Screen
# Assay type: functional
# Design: scale not given: in the data most compounds retested in dose-response had high values
# Details: 5 µM
row,Compound,Percent Effect [%]
1,Cc1ccc(OCC(=O)NCc2sccc2C)nc1,-2.294
2,CN(C)CCOCc1nnc2n1CCN(Cc1ccco1)CC2.O=C(O)C(F)(F)F.O=C(O)C(F)(F)F,99.11
3,Cc1cc(-c2nnn(CCNS(C)(=O)=O)n2)ccc1F,-4.563
4,CC(=O)N1CC[C@@H]2O[C@H](C(=O)Nc3nc(C)cs3)C[C@@H]21,101
5,O=C(c1csc(-c2cccs2)n1)N1CCN2CCCCC2C1 (configuration not stated),1.576
6,CSCCNC(=O)c1cc(Br)cn1C(C)C,-6.324
7,CCCNc1ccc(C(=O)NCCc2cccc(OC)c2)cn1,121.7
8,Cc1ccc(-n2cnc(Cl)c2CO)cc1,81.89
9,CCCN(C)C(=O)c1ccc2c(c1)[nH]c(=O)n2CCOCC,-27.89
10,O=C(Nc1ccc(F)c(-n2cccc2)c1)NC1(CCO)CCOCC1,29.93
11,Cc1ccccc1-c1noc(-c2ccc(NCC3COCCO3)nc2)n1 (configuration not stated),87.55
12,CC1CN=C(N2CCN(C(=O)Nc3nc(-c4ccccc4)ns3)CC2)S1 (configuration not stated),-2.569
13,CCOCC(=O)N1C[C@@H](O)[C@H](N(C)Cc2ccc(OC)cc2)C1,-9.013
14,CN(Cc1cc(-c2cccnc2)no1)C(=O)[C@@H]1CSCN1C,-21.19
15,O=C(Cc1cn2ccccc2n1)N1CCCC(n2cccn2)C1 (configuration not stated),62.83
16,CCc1ncnc2c1CCN(C(=O)c1ccncc1F)CC2.O=C(O)C(F)(F)F,6.56
17,OC1(c2cn(CC3CCN(C4CCSC4)CC3)nn2)CCCC1 (configuration not stated),-24.22
18,CCCN(CCC)S(=O)(=O)N(C)Cc1ccncc1,3.881
19,COCCN1C(=O)[C@H]2CC[C@@H]1CN(C(=O)Cc1ccc(O)c(Cl)c1)C2,12.68
20,CC(C)Cc1cc(C(=O)N2CC(OCc3ccccc3F)C2)n(C)n1,4.315
21,Cc1ncccc1Oc1nccnc1C1CCCN(C(C)C)C1 (configuration not stated),134.2
22,CC(C)NC(=O)Nc1ccccc1CN1CCOCC1,8.436
23,Cc1cc(C(O)CCNC(=O)COc2ccccc2C)c(C)o1 (configuration not stated),9.318
24,COCCC(=O)N1CC2(CCN(c3ccccc3)C2)C1,-36.12

row,Compound,Percent Effect [%]
1,COC1(CNS(=O)(=O)c2ccccc2Br)CCSC1 (configuration not stated),-11.32
2,CN1CC[C@]2(CN(C(=O)c3ccc[nH]3)C[C@H]2c2ccccc2)C1=O,-8.445
3,CCN(Cc1ccncc1)C(=O)c1cn(CCC2CCCCC2)nn1,4.586
4,Cc1cc(C(=O)N2CCN(c3nc4c(C)cccc4s3)CC2)no1,128.5
5,CCN(CC)CC(=O)N1CCN(CCc2ccncc2)CC1,-8.418
6,Cc1ccc2c(c1)C(NCc1ncnn1C)CC2 (configuration not stated),-32.91
7,COc1cccc2cc(CNCc3ccc(N4CCCC4)nc3)oc12,106.9
8,CN(C)S(=O)(=O)N1CC[C@]2(C[C@H](Oc3cccnc3)CO2)C1.O=C(O)C(F)(F)F,-11.38
9,O=C(COc1cccnc1)N1CCOC(C(F)(F)F)C1 (configuration not stated),-4.014
10,Cc1ccc([C@]2(O)CC[C@H]3CN(Cc4cc(C)c(O)c(C)c4)C[C@H]32)nc1.O=C(O)CC(O)(CC(=O)O)C(=O)O,-15.37
11,CC(Cn1cccn1)NCc1csc(-c2ccccc2)n1 (configuration not stated),5.94
12,CCn1ncc2c1C(COC)CN(Cc1nccs1)C2 (configuration not stated),93.87
13,CN(C)C(C(=O)NC1(CO)CCCC1)c1ccc(F)cc1 (configuration not stated),-4.7
14,CCN1CCCC(O)(CNCc2ccccc2F)C1 (configuration not stated),5.055
15,CCOc1cccc2c1OCC(C(=O)NS(=O)(=O)c1ccc(Cl)cc1)=C2,-2.637
16,Nc1nc2c(c(NCc3cnc4c(c3)CCC4)n1)CCNC2,77.65
17,Cc1nc2c(c(N[C@@H](CO)C(N)=O)n1)Cc1ccccc1OC2,104.3
18,COC(=O)C1CCN(CC2(c3ccc(C)cn3)CCNCC2)CC1,-5.791
19,COc1cccc2c1OCC(CNC(=O)Cc1cnccn1)C2 (configuration not stated),-6.368
20,CCN(Cc1nonc1C)C(=O)c1cnccn1,-6.24
21,OC1CCN(CCNc2ncc3c(n2)CCN3c2ccccc2)CC1,0.6072
22,COCCNC(=O)C1CN(Cc2nccs2)Cc2ccnn2C1.O=C(O)C(F)(F)F.O=C(O)C(F)(F)F (configuration not stated),-2.959
23,Cc1ccc(Oc2ncccc2C(=O)O)c(C)c1,113.8
